From PubChem BioAssay AID463173 (ICCB-Longwood Screening Facility, Harvard Medical School, 2010) come the findings set out here.

About 4,300 (8.3%) of roughly 52,000 compounds were called active. Rule as the data show it: active = survival mostly below about 52% (no sharp cut-off); inactive = mostly above about 56%. The full list was thinned out, with actives kept by preference.

This assay deals with DeltatarO mutant. Description: growth inhibition of S. aureus wild type versus tarO mutant, primary screen, teichoic acid synthesis inhibitors, RN4220, OD600 (AID 463173). The following applies: OD600, 18 h, stronger effect = lower value, screened at 18.75 µg/mL (by protocol).
For `COc1ccc(-c2cc(C)no2)cc1S(=O)(=O)N1CCOc2ccccc21`, the survival is 73% (inactive).

Turning to `Cn1cnnc1SCC(N)=O`, the survival is 99% (inactive).

As for `COc1cc(NC(=O)CSc2ccc(-c3sc(-c4ccccc4)nc3C)nn2)cc(OC)c1`, the survival was 19% (active). The figure for `CC(=O)N1CCCc2cc(S(=O)(=O)N3CCCC(C(=O)Nc4cccc(Cl)c4C)C3)ccc21` (stereo not given) is 67% (inactive). In the case of `CCOc1ccccc1NC(=O)c1cn(C2CCCC2)c(=O)c2c1c1ccccc1n2C`, the survival was 122% (inactive). On to `O=C(/C=N/O)NCCN1CCCCC1`, for which the survival is 98% (inactive).

Turning to `CC(=O)Nc1cccc(NC(=O)Cn2cnc3c2c(=O)n(C)c(=O)n3C)c1`, the survival is 70% (inactive).

As to `Cc1ccc(S(=O)(=O)C(CNC(=O)c2ccc(F)c(F)c2)c2ccco2)cc1` (stereo not given), the survival was -5% (active).

With `CCCN1C(=O)C(O)(CC(=O)c2ccc(C(C)C)cc2)c2ccccc21` (stereo not given), the survival is 142% (inactive).

With `O=C(NC1CC(=O)N(c2ccc(Cl)cc2)C1)c1cccs1` (stereo not given), the survival is 71% (inactive).

As to `Cc1ccc(-c2c(C(=O)NCc3ccc(F)cc3)oc(=O)c3ccccc23)cc1`, the survival is 57% (inactive). For `Cc1ccc2c(=O)cc(C(=O)Nc3ccc(S(=O)(=O)N4CCCCCC4)cc3)oc2c1`, the survival was 106% (inactive).

Regarding `Cc1cccc(C)c1-n1ncc(C(=O)Nc2ccc3c(c2)OCO3)c1C1CCN(C(=O)OC(C)(C)C)CC1`, the survival is 100% (inactive). Take `COc1ccc2[nH]c(=O)c(CN(Cc3ccco3)C(=S)NC3CCCCC3)cc2c1`: the survival was 77% (inactive).

In the case of `CCOC(=O)c1c(-c2ccccc2)oc2ccc(NS(=O)(=O)c3ccc(C)cc3C)cc12`, the survival was 47% (inactive). The figure for `CCCOc1ccc(C2c3c(-c4ccccc4O)n[nH]c3C(=O)N2CCCOCC)cc1OCC` (stereo not given) is 81% (inactive). Turning to `Cc1ccc(OCC(=O)NCC(=O)OCc2cc(=O)n3nc(C(C)C)sc3n2)cc1`, the survival was 97% (inactive). For `CCCCC(=O)N1CCc2cc(OC)c(OC)cc2C1COc1ccc(C(=O)OCC)cc1` (stereo not given), the survival was 70% (inactive). For `Cc1ccc(-n2nc(CO)c(C(=O)NCc3cccs3)n2)cc1`, the survival is 92% (inactive). In the case of `CCOc1ccc(CC(=O)NCCc2csc(-c3ccc(Cl)cc3)n2)cc1` it was 67% (inactive); in that of `Cc1cn2c(=O)cc(COC(=O)c3ccc(NC(=O)c4ccc(C(C)(C)C)cc4)cc3)nc2s1`, 20% (active); in that of `Cc1ccc(C)c(NC(=O)C(C)n2c(=O)cc(C(F)(F)F)c3c(C)nn(C)c32)c1` (stereo not given), 89% (inactive).

Consider `CCN(C(=O)CSc1nc2ccccc2n1CC(=O)Nc1ccccc1C)c1ccccc1`, for which the survival was -5% (active). In the case of `CC(C)Nc1ccc(-c2nc(-c3ccncc3)no2)cc1[N+](=O)[O-]` it was 79% (inactive). In the case of `Cc1ccc(S(=O)(=O)N2CCCc3cc(NS(=O)(=O)c4ccc(F)cc4)ccc32)cc1`, the survival was 74% (inactive). As for `COc1ccc(-n2nc(C(=O)NCCc3cccc(C)c3)c3c4ccccc4n(C)c3c2=O)cc1Cl`, the survival was 89% (inactive). In the case of `CCCCCn1c(CCCNC(=O)c2ccccc2)nc2ccccc21` it was 59% (inactive); in that of `CC(C)(C)C(=O)NCC(c1ccc2c(c1)OCO2)N1CCOCC1` (stereo not given), 0% (active).

As to `O=C(NC1CCCCC1)c1ccc(Cn2c(SCc3cccc(F)c3)nc3cccnc32)cc1`, the survival was 81% (inactive). For `CCOC(=O)N1CCN(C(=O)c2ccc3c(c2)N(Cc2ccccc2F)C(=O)c2ccccc2S3(=O)=O)CC1`, the survival was 72% (inactive). The figure for `CCN(CC)c1ccc(CNCCCSc2nnnn2C)cc1` is 88% (inactive); for `COc1cc(Cl)c(NS(=O)(=O)c2ccc3[nH]c(=O)ccc3c2)c(OC)c1` it is 102% (inactive). In the case of `CCOc1ccccc1NC(=O)c1c(NC(=O)Cc2ccc(OC)cc2)sc2c1CCC2` it was 61% (inactive). Regarding `CCOC(=O)c1cn(CC(=O)Nc2ccc(OC)cc2OC)nn1`, the survival is 83% (inactive).

Regarding `O=C(c1ccc(Cl)cc1)N1CCC(c2nc3ccccc3o2)CC1`, the survival was 79% (inactive).

Regarding `O=c1c2ccc(N3CCOCC3)c3cccc(c32)c2nc3ccccc3n12`, the survival is 90% (inactive).

As for `CCOc1ccc(C(=O)CSc2nc3c(c(=O)n(C)c(=O)n3C)n2C(C)C)cc1`, the survival was 77% (inactive). The figure for `COc1ccc(S(=O)(=O)Nc2ccc3oc4c(c3c2)CCCC4)cc1` is 27% (active). In the case of `COc1cc(OC)c(NC(=O)NCCn2nnc3cc(S(=O)(=O)N(C)C)ccc32)cc1Cl` it was 88% (inactive); in that of `CCCCCSc1nnc2c(n1)OC(c1ccc(C)s1)N(C(C)=O)c1ccccc1-2` (stereo not given), 45% (active); in that of `CCN1CCN(c2oc(/C=C/c3cc(OC)c(OC)c(OC)c3)nc2C#N)CC1`, 72% (inactive). In the case of `CNC(=O)c1cc(Nc2nnc(-c3ccc(O)cc3)c3ccccc23)ccc1OC` it was 170% (inactive); in that of `O=C(O)c1ccc2nc(-c3cc4cc(Cl)ccc4oc3=O)[nH]c2c1`, 69% (inactive); in that of `Cc1ccccc1Cn1c(=O)n(CCCCC(=O)NCCc2ccccc2)c(=O)c2ccccc21`, 83% (inactive). Take `CC(CC1C(C#N)=C(N)SC(N)=C1C#N)c1ccccc1` (stereo not given): the survival was 51% (inactive).

On to `Cc1ccccc1NC(=O)CSc1nnc(-c2cccs2)o1`, for which the survival was 71% (inactive). In the case of `Cc1ccc2nc(-c3ccc(NC(=O)COc4ccccc4C(C)(C)C)cc3)sc2c1` it was 114% (inactive); in that of `N#Cc1nc(-c2ccc(COc3ccccc3)o2)oc1NCc1ccccc1`, 70% (inactive).

For the molecule `Cc1ccc(NC(=O)Cn2c(=O)n(CCC(=O)NCc3ccc4c(c3)OCO4)c(=O)c3sccc32)c(C)c1`, the survival was 87% (active). In the case of `CCOC(=O)c1cc(-c2ccccc2)n(-c2cccc(C(=O)Nc3ccc(OC)cc3)c2)c1C` it was 83% (inactive). `CCOc1ccc(NS(=O)(=O)c2ccc3[nH]cc(C(=O)N(C)C4CCCCC4)c(=O)c3c2)cc1`: the survival is 76% (inactive). Consider `CCc1c(CN2CCN(c3ccc(F)cc3)CC2)csc1C`, for which the survival is 38% (active). With `COc1ccc(-c2csc(N(CC(C)C)C(=O)c3cccs3)n2)cc1`, the survival is 76% (inactive). Turning to `CCOC(=O)c1cnc2c(ccc3ccccc32)c1Nc1ccc(OC)c(OC)c1`, the survival is 7% (active).

As for `Cc1ccccc1Cn1c2ccccc2c2cnn(CC(=O)N3CCC(C)CC3)c(=O)c21`, the survival is 41% (inactive). Regarding `Cc1ccc(NC(=O)Nc2ccc3nc(N4CCN(C)CC4)cc(C)c3c2)cc1C`, the survival was 101% (inactive).

Consider `Clc1ccc(CNc2cc(-c3ccccc3)nc3nncn23)cc1`, for which the survival is 50% (inactive). On to `COc1ccc(C(=O)Nc2ccc(N3CCOCC3)c(C(F)(F)F)c2)cc1OC`, for which the survival is 91% (inactive). Take `COc1ccccc1Nc1ncnc2c1nc1n2CCCCC1`: the survival was 128% (inactive). In the case of `COc1ccccc1Nc1c2c(nc3ccc(NC(=O)c4cccc(F)c4)cc13)CCCC2` it was 70% (inactive); in that of `CC(=O)c1cccc(NC(=O)c2ccc3c(c2)CCN3S(=O)(=O)c2ccccc2)c1`, 44% (active).

On to `Cc1ccc(CC(=O)N(Cc2nc(-c3ccc(C)cc3)no2)C(C)C)cc1`, for which the survival was -4% (active). The figure for `CCOC(=O)c1nc(Nc2ccc(Cl)cc2)c2c(C)noc2n1` is 68% (inactive); for `Cc1ccc(Cl)cc1N1CCN(c2nc3ccc(C(=O)c4ccccc4)cc3n3cnnc23)CC1` it is -4% (active); for `CCC(=O)N1CCc2cc(Br)cc(S(=O)(=O)N3CCN(c4ccccc4)CC3)c21` it is 73% (inactive).

Turning to `Cc1ccc(CNC(=O)CCCn2c(=O)c3ccccc3n(CC(=O)Nc3ccc(C)cc3)c2=O)cc1`, the survival is 89% (inactive). Take `O=C(CSc1nccn1Cc1ccc(Cl)cc1)Nc1ccc2c(c1)OCCO2`: the survival is 94% (inactive). Take `COc1cccc(CNC(=O)C(=O)NCC(c2ccco2)S(=O)(=O)c2cccs2)c1` (stereo not given): the survival was 94% (inactive). In the case of `CCc1ccc(NC(=O)C(=O)NCCc2sc(-c3ccc(OC)c(OC)c3)nc2C)cc1`, the survival was 78% (inactive). Turning to `CCOc1ccc(N2CC(c3nc4ccccc4n3CCOc3ccccc3OC)CC2=O)cc1` (stereo not given), the survival is 46% (inactive).

Consider `NC(=O)CN1c2cccc3cccc(c23)S1(=O)=O`, for which the survival was 104% (inactive). The figure for `Cc1cc(C)nc(NC(=O)COc2ccc(Br)cc2)n1` is 84% (inactive). In the case of `Cc1noc(/C=C/c2cccs2)c1S(=O)(=O)N1CCC(C(=O)Nc2ccc(F)c(Cl)c2)CC1` it was 52% (inactive); in that of `Cc1cccc(N2CCN(C(=O)c3cc(S(=O)(=O)N4CCC(C)CC4)cn3C)CC2)c1C`, 58% (inactive). In the case of `COCCCNC(=O)c1cc2c(=O)oc3ccc(C)cc3c2s1` it was 68% (inactive); in that of `CCS(=O)(=O)c1ncc(N(Cc2ccccc2)Cc2ccco2)c(C(=O)Nc2cccc(Cl)c2C)n1`, 60% (inactive). For `Cc1ccc(Cl)cc1NC(=O)c1oc2ccc(S(=O)(=O)N3CCCCC3)cc2c1C`, the survival was 74% (inactive). For the molecule `CCc1ccc(NC(=O)C2CCN(c3nnc(-n4c(C)ccc4C)s3)CC2)cc1`, the survival was 79% (inactive). `O=S1(=O)CCC(NCc2ccccc2)C1` (stereo not given): the survival is 89% (inactive). In the case of `Cc1ccc(CNC(=O)C(C)n2ccc3cc(S(=O)(=O)N4CCCC4)ccc32)cc1` (stereo not given) it was 102% (inactive); in that of `COc1ccc(-c2nc3cc(C(C)C)ccc3o2)cc1NC(=O)COc1ccc(C)cc1C`, 37% (active); in that of `Cc1cc(N2CCCCC2)nc2ccc(NC(=O)/C=C/c3ccccc3Cl)cc12`, 44% (active). In the case of `Cc1ccc(-c2cc3c(n2-c2ccc(F)cc2)CC(C)(C)CC3=O)cc1` it was 98% (inactive); in that of `COc1ccccc1CCNC(=O)C(=O)NCC(c1ccco1)S(=O)(=O)c1ccccc1` (stereo not given), 77% (inactive); in that of `CCOC(=O)c1c(NC(=O)c2cc(OCC)c(OCC)c(OCC)c2)sc2c1CCCCC2`, 65% (inactive).

With `COc1ccccc1NC(=O)Cn1c(=O)n(-c2cccc(C(C)=O)c2)c(=O)c2c3c(sc21)CN(C(C)=O)CC3`, the survival is 89% (inactive). In the case of `CC1CCCCN1CCCNC(=O)c1[nH]c2ccccc2c1Sc1ccc(Cl)cc1` (stereo not given), the survival was 1% (active). In the case of `CN(CC(=O)O)Cc1nc2ccccc2[nH]1` it was 103% (inactive). In the case of `Cc1cccc(N(CC(=O)NCCSc2ccc(Cl)cc2)S(C)(=O)=O)c1C` it was 38% (active).

Regarding `O=C(O)CCN1C(=O)CSC1=O`, the survival was 72% (inactive). As for `Cc1ccc(-c2ccc(=O)n(CC(=O)NCCc3ccccc3)n2)cc1`, the survival was 57% (inactive). The figure for `CCCCOc1ccc(CN2C(=O)C(=O)c3cc(Br)cc(C)c32)cc1OC` is 49% (inactive); for `Cc1ccccc1N(C)C(=O)c1noc2c1COc1ccccc1-2` it is 72% (inactive). In the case of `CCc1ccc(NC(=O)C(NS(=O)(=O)c2cccs2)C(C)C)cc1` (stereo not given) it was 55% (active); in that of `CCCCN(CCCC)CCNC(=O)c1cn(CC)c2ccc(S(=O)(=O)N(C)C3CCCCC3)cc2c1=O`, 144% (inactive).
